Assay outcomes: PubChem BioAssay, The Scripps Research Institute Molecular Screening Center
Shown are actives, neighbours in structure and some others; about 1.1% of the full set was active somewhere.
OPRM1-OPRD1 inv = inverse agonists of human mu-delta opioid receptor heterodimerization; AID 504357; P35372+P41143; cell-based MOR-DOR heterodimer luminescence, inverse agonism; 340,000 compounds, 0.21% hits; inhibition, % at 9.3 µM; in the data active = inhibition above about 22%, passing the limit was not always enough
Target sequence (P35372 whole entry, looked up): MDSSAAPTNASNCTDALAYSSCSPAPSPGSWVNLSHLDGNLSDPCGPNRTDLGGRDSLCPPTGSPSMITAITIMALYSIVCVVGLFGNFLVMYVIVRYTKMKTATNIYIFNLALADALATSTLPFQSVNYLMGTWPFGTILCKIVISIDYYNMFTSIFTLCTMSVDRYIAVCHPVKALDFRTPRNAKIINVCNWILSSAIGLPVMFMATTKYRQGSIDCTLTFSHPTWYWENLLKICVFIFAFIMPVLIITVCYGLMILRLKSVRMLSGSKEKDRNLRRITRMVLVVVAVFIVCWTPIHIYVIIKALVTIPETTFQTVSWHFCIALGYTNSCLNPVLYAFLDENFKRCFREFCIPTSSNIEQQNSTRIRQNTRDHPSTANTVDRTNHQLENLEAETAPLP
Target sequence (P41143 whole entry, looked up): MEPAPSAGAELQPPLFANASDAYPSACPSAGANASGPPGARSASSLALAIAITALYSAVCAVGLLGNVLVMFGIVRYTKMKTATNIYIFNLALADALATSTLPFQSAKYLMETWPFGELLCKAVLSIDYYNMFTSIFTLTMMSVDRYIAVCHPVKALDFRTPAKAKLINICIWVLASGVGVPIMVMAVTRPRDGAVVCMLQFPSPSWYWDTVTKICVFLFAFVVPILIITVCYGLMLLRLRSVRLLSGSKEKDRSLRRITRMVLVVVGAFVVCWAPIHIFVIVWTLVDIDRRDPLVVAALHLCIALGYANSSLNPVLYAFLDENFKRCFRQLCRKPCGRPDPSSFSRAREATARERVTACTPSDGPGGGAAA
HTR5A ag ctr = counter-screen for OPRM1-OPRD1 agonists: human HTR5A agonism | P47898 | HTR5A agonist assay, luminescence, cell-based | activation, % at 9.3 µM | 340,000 compounds, 0.61% hits | AID 504692; in the data active = activation mostly above about 9.5%, no sharp cut-off; inactive = mostly below about 7.6%
MOR-DOR ag = agonists of human mu-delta opioid receptor heterodimerization; cells, OPRM1-OPRD1 heterodimerization, luminescence; activation, % at 9.3 µM; 340,000 compounds, 0.3% hits; AID 504326; in the data active = activation above about 18%
HTR5A inv ctr = counter-screen for OPRM1-OPRD1 inverse agonists: human HTR5A inverse agonism. P47898. HTR5A cell line, luminescence. inhibition, % at 9.3 µM. 340,000 compounds, 0.083% hits. AID 504634; in the data active = inhibition mostly above about 23%, no sharp cut-off; inactive = mostly below about 18%
Large screens that a line does not name were inactive.

Cc1ccc(Nc2nc(-c3ccc(S(=O)(=O)N4CCCC4)cc3)cs2)cc1C	HTR5A ag ctr 10
On1ccccc1=S	OPRM1-OPRD1 inv active
COc1ccc(-c2nc(CN3CCC(c4ccccc4)CC3)c(C)o2)cc1OC	none
COc1ccc2c(C#CCCO)c(-c3ccc(S(C)(=O)=O)cc3)sc2c1	HTR5A ag ctr 13
COc1ccc(CCNC(=O)c2ccc(=O)[nH]c2)cc1OC	none
CC(C)CNS(=O)(=O)c1cc(C(=O)N2CCOCC2)c(Cl)cc1Cl	HTR5A ag ctr 10
CC1Oc2ccccc2N(CC(=O)Nc2ccc3c(c2)OCCO3)C1=O (stereo unspecified)	none
CC(C)(C)c1ccc(Oc2ccc(NC(=O)c3cccs3)cn2)cc1	HTR5A ag ctr 13
O=C1c2cccc3cccc(c23)C(=O)C1(O)O	OPRM1-OPRD1 inv 46
Cc1cccc(-c2oc3ccc(-c4ccc5c(c4)OCO5)cc3c2C(=O)OCc2ccc(O)cc2)c1	none
O=C(NCc1ccc(F)cc1)c1noc2c1CCCCC2	HTR5A ag ctr 14
COc1ccc2nc(C)cc(N/N=C/c3ccccc3)c2c1	MOR-DOR ag 21
Cc1cccc(NC(=O)CSCC(=O)N(C)Cc2c(F)cccc2Cl)c1	none
O=C(NCCN1CCCCC1)c1cc(OCC(F)(F)F)ccc1OCC(F)(F)F	HTR5A ag ctr 10.4
CCC(CN(C)C)Oc1cc(NCc2ccccc2)c2ncn(C(C)C)c2c1 (stereo unspecified)	HTR5A ag ctr 21, MOR-DOR ag 24
O=C(CCNC(=O)c1ccccc1)NNC(=O)c1ccccc1Br	none
O=S(=O)(Nc1ccc(-c2ccc3nncn3n2)cc1)c1ccccc1Cl	none
Cc1ccc(/C=N/NC(=O)CSc2nnc(-c3ccc(Cl)cc3)n2-c2ccccc2)o1	HTR5A ag ctr 13.5
Cc1cccc(NC(=S)N2CCOCC2)c1C	HTR5A ag ctr 11
O=C(CSc1cccc[n+]1[O-])c1ccc(Cl)s1	HTR5A ag ctr 13
O=C(NCC(c1ccc(F)cc1)N1CCOCC1)c1ccccc1F (stereo unspecified)	HTR5A ag ctr 11.5
COc1ccc(CCNC(=O)CSc2nc3sc(C(=O)O)c(C)c3c(=O)[nH]2)cc1OC	none
COc1cccc(CNC(=O)CCS(=O)(=O)c2cccc3nsnc23)c1	none
O=C1N/C(=C/c2cccn2-c2ccc(F)cc2)C(=O)N1Cc1ccccc1F	HTR5A ag ctr 11.9
COc1ccc(C(=O)Nc2nnc(S(=O)(=O)N(C)Cc3ccc(F)cc3)s2)cc1OC	none
COC(=O)c1ccc(NC(c2ccc(Cl)cc2)P(=O)(OC)OC)cc1 (stereo unspecified)	none
Cc1cccc(C(=O)O/N=C2\CCCc3ccccc32)c1	HTR5A ag ctr 13
Cc1ccsc1C(=O)Nc1cc(C(C)(C)C)nn1-c1ccccc1	HTR5A ag ctr 13.6
CCn1cc([N+](=O)[O-])c(C(=O)N2CCN(C(=O)c3ccco3)CC2)n1	HTR5A ag ctr 14
COc1ccc(N2CCN(C(CNS(C)(=O)=O)c3ccco3)CC2)cc1 (stereo unspecified)	none
O=C(CCNC(=O)C1CCN(S(=O)(=O)c2ccccc2)CC1)NCCc1cccc(F)c1	none
N#Cc1c(N)nc(SCC(=O)C23CC4CC(CC(C4)C2)C3)c(C#N)c1-c1ccc(Cl)cc1	none
O=C(NC1CC1)C1CCN(c2ncnc3c2sc2cccc(F)c23)CC1	none
CCOC(=O)C1=C(C)N(C)C(=S)NC1c1cccc(Cl)c1Cl (stereo unspecified)	HTR5A ag ctr 10
CCc1sc(C(=O)NCCCn2ccnc2)cc1Br	HTR5A ag ctr 10
CC[C@@H](C(=O)[C@@H](C)[C@@H](O)[C@H](C)[C@@H]1O[C@@H]([C@@H](CC)C(=O)O)CC[C@@H]1C)[C@H]1O[C@]2(C=C[C@@H](O)[C@]3(CC[C@@](C)([C@H]4CC[C@](O)(CC)[C@H](C)O4)O3)O2)[C@H](C)C[C@@H]1C	HTR5A ag ctr 39.6, MOR-DOR ag 104.1
CC1CCN(S(=O)(=O)c2ccc(NC(=O)Cn3nnc(-c4ccccc4)n3)cc2)CC1	HTR5A ag ctr 16.4, MOR-DOR ag 31.5
O=C(NCc1cccc(F)c1F)C1CCC(=O)N(C2CC2)C1 (stereo unspecified)	HTR5A ag ctr 10
Cn1c(-c2ccccc2)c(C(=O)CCl)c2ccccc21	HTR5A ag ctr 44, MOR-DOR ag 42
Cc1cc(NC(=O)c2cccc(Oc3ccccc3)c2)n[nH]1	none
Cc1cc(=O)[nH]c2ccc(S(=O)(=O)NCc3ccccc3)cc12	none
O=C1CC(=O)Nc2cc(S(=O)(=O)Nc3cccc(C(F)(F)F)c3)ccc2N1	none
COc1ccc(C(=O)N/N=C\c2ccc(OC)c(COc3ccccc3Br)c2)c(OC)c1	HTR5A ag ctr 10
CCCCCCc1nc(C(N)=O)c2[nH]c(=O)n(-c3ccccc3F)c2n1	none
